Sampled rows, rich in hits. Any-hit rate of the full collection: about 0.85%.
Mm-Cpn inhibitor – M. maripaludis TRiC chaperonin inhibition; AID 504842; purified Mm-Cpn ATPase, ADP Transcreener TR-FRET; Potency, µM (highest dose often 76.9 µM), without a hit: top-dose activity, negative = inhibition, usual class: inhibitors; 330,000 tested, 0.031% active; further: potency means the concentration at half of the fitted maximal effect; on the % scale 0 is the no-effect control and ±100 the full control effect; nearly all actives have a fitted effect of over 80% in size
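ATP (10 uM final) was added to archaeal chaperonin (25 nM final) after 10 min exposure to test compound at 37°C; after 30 min further incubation, ADP was detected by competitive TR-FRET.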
pAkt inh – inhibitors of Akt phosphorylation. Neuro2A IGF-stimulated pAkt S473 HTRF, 20 min; stronger effect = lower value. activity change, % for hits at 50 µM. 360,000 tested, 0.32% active; in the data active means activity change below about -80%; inconclusive means mostly about -51% to -80%; further: on the % scale 0 is the no-effect control and ±100 the full control effect
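Single-point screen (50 µM final compound) in Neuro2A cells stimulated 20 min with 6 nM IGF at 37 deg C. After lysis, Ser473-phosphorylated Akt read by HTRF (ex 330 nm, em 615/665 nm) as the 665/615 ratio.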
GRP78 ERSR act – inducers of ER stress response in human glioma cells. 420,000 tested, 0.02% active. U87-MG GRP78 promoter luciferase reporter, 16 h. Potency, µM, without a hit: top-dose activation, usual class: activators; further: potency means the concentration at half of the fitted maximal effect; series mostly up to about 76 µM; % of control where 0% means no effect; nearly all actives have a fitted effect of over 35% in size
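Stably transfected U87-MG human glioma cells carrying a GRP78-based luminescent sensor were seeded at 1000 cells/well, pin-dosed with compounds and incubated 16 h. Luciferase reagent was then added, and end-point luminescence was read after 10 min at room temperature.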
CCT modulator – changes cytosolic chaperonin activity | purified chaperonin ATPase assay, HTRF ADP detection, 30 min | activity change, % (test concentration not listed), hits read low | 360,000 tested, 0.3% active; in the data active means activity change below about -30%; further: on the % scale 0 is the no-effect control and ±100 the full control effect
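First, chaperonin was dispensed at 40 nM or 20 nM final depending on batch activity. Next, compounds were pinned at 76 uM and ATP added at 10 uM. After 30 min at 37 °C, ADP detection reagents ran 30 min at ambient temperature.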
GLS inh – inhibitors of human glutaminase (GLS) | GLS enzymatic activity, qHTS titration | 410,000 tested, 0.21% active | Potency, µM (doses to about 45.5 µM), inactives show top-dose activity change, negative = inhibition, hits mostly inhibitors | AID 624170 | O94925; further: potency means the concentration at half of the fitted maximal effect; on the % scale 0 is the no-effect control and ±100 the full control effect
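Human kidney-isoform GLS in 45 mM KH2PO4 pH 8.2, 0.02% Tween-20, with compound, started with 1mM L-Glutamine (added stock). Glutamate oxidase/HRP/Amplex red coupled fluorescence read at start and after 30 min at RT.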
mIDH1 inhibitor – blocks human mutant IDH1 R132H enzyme; IDH1-R132H enzyme, NADPH consumption, diaphorase/resazurin fluorescence; O75874; AID 602179; Potency, µM (highest dose often 76.6 µM), without a hit: top-dose activity change, negative = inhibition, most hits filed as inhibitors; 390,000 tested, 0.093% active; further: potency means the concentration at half of the fitted maximal effect; on the % scale 0 is the no-effect control and ±100 the full control effect; nearly all actives have a fitted effect of over 65% in size
Target sequence (O75874 whole entry R132H, stated change not applied): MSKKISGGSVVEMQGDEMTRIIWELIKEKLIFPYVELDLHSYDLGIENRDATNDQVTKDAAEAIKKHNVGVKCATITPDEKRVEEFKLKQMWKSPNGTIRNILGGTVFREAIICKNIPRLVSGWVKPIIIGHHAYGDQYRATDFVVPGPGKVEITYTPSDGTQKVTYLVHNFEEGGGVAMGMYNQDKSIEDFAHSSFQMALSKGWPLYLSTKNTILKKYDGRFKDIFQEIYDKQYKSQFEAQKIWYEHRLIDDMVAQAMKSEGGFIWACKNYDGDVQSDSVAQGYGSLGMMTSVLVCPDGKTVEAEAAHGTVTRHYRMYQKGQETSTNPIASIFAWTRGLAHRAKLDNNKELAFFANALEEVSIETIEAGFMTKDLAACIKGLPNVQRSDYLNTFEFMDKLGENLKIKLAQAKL
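IDH1-R132H (0.5 ug/mL) preincubated 30 min with compound, then NADPH (0.016 mM) and alpha-KG (2 mM) added; 80 min at RT, pH 7.5. Remaining NADPH coupled via diaphorase/resazurin to fluorescence (540/590 nm); concentration-response curves normalized to no-enzyme control.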
Starred values were filed as active, the others as inactive; i = inactive; ? = inconclusive; . = no result given. Unless noted, the call rests on the fitted dose curve; in most records, active means well fitted curve in the direction sought with a large enough effect; inconclusive means small, poorly fitted or top-dose-only effect, or another doubt; inactive means no such curve, though single readings can be large; an effect the other way counts as inactive or inconclusive.

SMILES | Mm-Cpn inhibitor | pAkt inh | GRP78 ERSR act | CCT modulator | GLS inh | mIDH1 inhibitor
NS(=O)(=O)c1cccc(NC(=O)c2cc(-c3cccs3)nc3ccccc23)c1 | -3% | i | -2% | 0 | -1% | -4%
Cc1ccc(/C=C2\C(=O)ON=C2c2ccccc2)o1 | -1% | i | 1% | 2 | -15% | 8%
CC(C)(C)c1csc(N/N=C/c2cccnc2)n1 | -7% | i | 6% | 0 | 11µM* | 19%
Cc1ccc(-n2cc(C(=O)c3ccc(F)cc3)nn2)cc1Cl | -2% | -121%* | 0% | -10 | 5% | 1%
O=C(NCCc1nnc2n1CCN(CC1CC=CCC1)CC2)c1ccc(F)cc1 (configuration not stated) | . | . | -5% | . | . | .
Cc1nnc(-c2cccc(Br)c2)c2cn(-c3ccccc3Cl)nc12 | -2% | i | -4% | -25 | 5% | -6%
CCOC(=O)c1ccc(NC(=O)CC2OCCN(CC)C2=O)cc1 (configuration not stated) | -3% | -118%* | -7% | -5 | 0% | -3%
O=c1c(-c2nnc(SCc3ccc(Cl)cc3Cl)o2)cccn1Cc1ccccc1 | 3% | -94%* | -3% | -2 | 1% | 2%
O=C(Nc1nnc(CC(c2ccccc2)c2ccccc2)s1)c1ccco1 | -2% | -112%* | -8% | 1 | 0% | -1%
Cc1csc(NC(=O)c2ccccc2O)n1 | -5% | -99%* | 2% | 3 | 15% | 12%
O=C(O)c1cccc(-n2cccc2/C=C\[N+](=O)[O-])c1 | -4% | i | 1% | 0 | 103% | 1%
COc1cccc(OC)c1C(=O)NC(=S)Nc1ccc2c(c1)Cc1ccccc1-2 | ? | -115%* | -1% | -2 | 26% | 0%
CC(O)CNc1nc2c(c(=O)n(Cc3ccc(Cl)cc3)c(=O)n2C)n1C (configuration not stated) | -1% | i | -3% | 1 | 11µM* | 6%
Cc1ccc(CNc2ncnc3sc(C(=O)N4CCCC(C(N)=O)C4)c(C)c23)o1 (configuration not stated) | . | . | -2% | . | . | .
CC1(C)CC(=O)C2=C(C1)Nc1ccccc1S2 | -10% | i | -9% | 0 | 10µM* | 9%
Cc1ncc(-c2ccc(F)cc2)c(C2CCCN(Cc3cccc(O)c3)C2)n1 (configuration not stated) | . | . | -9% | . | . | .
C=CCNC(=O)c1ccccc1NC(=O)c1ccc(Cl)c(S(=O)(=O)Nc2ccccc2)c1 | -2% | -88%* | 0% | 0 | 5% | -1%
COCCN(CCOC)S(=O)(=O)c1ccc(C(=O)NC2CCN(Cc3ccccc3)CC2)cc1 | 0% | -113%* | 0% | -1 | 1% | 5%
Cc1oc(-c2ccccc2NC(=O)c2ccccc2)nc1CNC(=O)c1cccc(-n2cccn2)c1 | . | . | -4% | . | . | .
CC(C(=O)O)N1C(=O)/C(=C/C=C/c2ccco2)SC1=S (configuration not stated) | -2% | i | 5% | -2 | 4µM* | -3%
CC(=O)O[C@H]1CC[C@@]2(C)C(=CCC3C2CC[C@]2(C)C(c4cccnc4)=CCC32)C1 (some centres not stated) | . | . | -2% | . | -1% | .
CC1(C)CCC(=NNC(N)=S)CC1 | . | i | -2% | 0 | 5% | 4%
CCC(C)(C(=O)NC1CCCCC1)N(Cc1ccco1)C(=O)c1ccccn1 (configuration not stated) | -1% | -107%* | -3% | 0 | -8% | 9%
O=C(CSc1nnc(-c2ccncc2)n1Cc1ccccc1)NC1CCCc2ccccc21 (configuration not stated) | 0% | i | -6% | -1 | -7% | 1%
Cc1nc2ccccc2nc1CN1CCOc2ccc(C3(O)CCN(c4ccccc4F)CC3)cc2C1 | . | . | -6% | . | . | .
SMILES | Mm-Cpn inhibitor | pAkt inh | GRP78 ERSR act | CCT modulator | GLS inh | mIDH1 inhibitor
Cc1cc(C(=O)OCC(=O)Nc2cc(C)on2)c2ccccc2n1 | 0% | i | -3% | -35* | 15% | 9%
Cn1cccc1C(=S)N=P(C1CCCCC1)(N1CCOCC1)N1CCOCC1 | 1% | i | -5% | -52* | 7% | 1%
Cc1ccc(CNc2cnn(C34CC5CC(CC(C5)C3)C4)c(=O)c2Cl)cc1 | -1% | i | -6% | -1 | 11% | -1%
Cc1ncc2c(c1CNC(=O)c1ccc3c(c1)OCO3)CCN(C(=O)c1cccc(-n3cccn3)c1)C2 | . | . | -4% | . | . | .
O=c1c2cccnc2[nH]c(=S)n1CCCN1CCN(c2ccc(F)cc2)CC1 | 1% | -111%* | -3% | 1 | -5% | 0%
Cc1cccc(NC(=S)NCCc2ccccc2)c1C | -2% | i | 0% | -2 | -17% | 5%
CN(C)CCNCc1ccc(OC2CCCC2)cc1 | 1% | -114%* | -6% | -3 | 1% | 0%
Cc1nc(NCc2ccco2)c(C#N)c2c1COC(C)(C)C2 | 1% | i | -5% | -3 | 0% | 1%
CCN1CCCC1CNC(=O)c1cnn(-c2nccc(-c3ccco3)n2)c1C1CC1 (configuration not stated) | . | . | -7% | . | . | .
COc1cc2c(cc1OC)[C@@H](Cc1cc(OC)c(OC)c(OC)c1)[N@+](C)(CCCOC(=O)CC/C=C/CCC(=O)OCCC[N@+]1(C)CCc3cc(OC)c(OC)cc3[C@H]1Cc1cc(OC)c(OC)c(OC)c1)CC2 | . | . | -4% | . | 12% | .
CCOC(=O)C1=C(C)NC2=C(C(=O)C(C(=O)OCC)C(c3ccc(OC)cc3)C2)C1c1ccccn1 (configuration not stated) | -7% | -108%* | -8% | 2 | 15% | 0%
CC(C)c1c(C(=O)NC(c2cccnc2)C(F)(F)F)cnn1-c1nccc(-c2cccs2)n1 (configuration not stated) | . | . | -5% | . | . | .
COc1ccc(CCNC(=O)C/C(C)=N/NC(=O)C2CCCCC2)cc1OC | 1% | i | -8% | -60* | 1% | -1%
CCN(CC)S(=O)(=O)c1ccc(C)c(NC(=O)COc2ccc3c(C)cc(=O)oc3c2)c1 | 3% | i | -3% | -1 | 0% | -3%
COc1cc(=O)n2c(c1C(=O)N1CCc3ccccc3C1)CCN(Cc1ccc(CO)o1)CC2 | . | . | 0% | . | . | .
CCOc1ccc(NC2=C(Cl)C(=O)N(C3CCCCC3)C2=O)cc1 | -2% | i | -4% | -32* | 1% | 1%
CCC1(C2CCN(C(=O)c3ccc(C)c(C)c3)CC2)NC(=O)N(CCc2scnc2C)C1=O (configuration not stated) | . | . | -1% | . | . | .
Cc1ccn2c(NC3CCCC3)c(-c3ccccn3)nc2c1 | -3% | i | -1% | -93* | ? | 13%
O=C(NCC1Cc2cccc(-c3nccs3)c2O1)c1ccnc(Cl)c1 (configuration not stated) | . | . | -1% | . | . | .
